The whole screen tested about 5,500 compounds, of which about 2,000 (36%) were called active. Not shown: some 18% with an inconclusive outcome. The list shows a part of the results. Unmarked numbers belong to inactive results. No stated cut-off is given here; in the data, active means normalized growth mostly below about 0.91 (no sharp cut-off); inconclusive means no clear call, values can overlap the other calls; inactive means mostly above about 0.92.
Experiment: chemical genetic growth profiling, strain panel (AID 1159580);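 further: tested at 20 µM; growth read once vehicle control cultures reached saturation at 30 °C; 1 = growth at the plate median or of vehicle wells; lower values mean less growth of the strain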
Conditions: S. cerevisiae deletion strains, growth OD
[1] = locus YDL101C, strain DUN1, hits give low values
[2] = locus YHR030C, strain SLT2, hits give low values
[3] = locus YAL013W, strain DEP1, hits give low values
[4] = locus YBR229C, strain ROT2, hits give low values
[5] = locus YDL134C, strain PPH21, hits give low values
[6] = locus YDR150W, strain NUM1, hits give low values
[7] = locus YEL061C, strain CIN8, hits give low values
[8] = locus YGR078C, strain PAC10, hits give low values
[9] = locus YHR087W, strain rtc3, hits give low values
[10] = locus YJR075W, strain HOC1, hits give low values
[11] = locus YLR039C, strain RIC1, hits give low values
[12] = locus YLR058C, strain SHM2 (second series), hits give low values
[13] = locus YLR085C, strain ARP6, hits give low values
[14] = locus YLR262C, strain YPT6, hits give low values
[15] = locus YML094W, strain GIM5, hits give low values
[16] = locus YMR219W, strain ESC1, hits give low values
[17] = locus YMR263W, strain SAP30, hits give low values
[18] = locus YMR307W, strain GAS1, hits give low values
[19] = locus YNL153C, strain GIM3, hits give low values
[20] = locus YNL298W, strain CLA4 (second series), hits give low values
[21] = locus YNL322C, strain KRE1, hits give low values
[22] = locus YNR030W, strain Alg12, hits give low values
[23] = locus YPL055C, strain LGE1, hits give low values
[24] = locus YPL241C, strain CIN2, hits give low values
[25] = locus YPR135W, strain CTF4, hits give low values

What does the source list for `CCc1ccn2cc(Nc3ccccc3Cl)nc2c1`?
normalized growth (locus YAR019C, strain CDC15, hits give low values): 0.983; normalized growth (locus YBL105C, strain PKC1, hits give low values): 0.976; normalized growth (locus YBR135W, strain CKS1, hits give low values): 0.98; normalized growth (locus YBR136W, strain MEC1, hits give low values): 0.968; normalized growth (locus YBR160W, strain CDC28, hits give low values): 0.971; normalized growth (locus YDL017W, strain CDC7, hits give low values): 0.974; normalized growth (locus YDL028C, strain MPS1, hits give low values): 0.98; normalized growth [1]: 0.982; normalized growth (locus YDL108W, strain KIN28, hits give low values): 0.976; normalized growth (locus YDL132W, strain cdc53, hits give low values): 0.985; normalized growth (locus YDL214C, strain PRR2, hits give low values): 0.945; normalized growth (locus YDR052C, strain DBF4, hits give low values): 0.993; normalized growth (locus YDR054C, strain cdc34, hits give low values): 0.959; normalized growth (locus YDR226W, strain ADK1, hits give low values): 0.985; normalized growth (locus YDR477W, strain SNF1, hits give low values): 0.947; normalized growth (locus YER123W, strain YCK3, hits give low values): 0.898; normalized growth (locus YER133W, strain GLC7, hits give low values): 0.947; normalized growth (locus YFL009W, strain cdc4, hits give low values): 0.983; normalized growth (locus YFL029C, strain CAK1, hits give low values): 0.98; normalized growth (locus YFR003C, strain YPI1, hits give low values): 0.973; normalized growth (locus YFR019W, strain FAB1, hits give low values): 0.948; normalized growth (locus YFR028C, strain CDC14, hits give low values): 0.978; normalized growth (locus YGR040W, strain KSS1, hits give low values): 0.91; normalized growth (locus YGR052W, strain FMP48, hits give low values): 1.01; normalized growth (locus YGR092W, strain DBF2, hits give low values): 0.898; normalized growth [2]: 0.965; normalized growth (locus YHR079C, strain IRE1, hits give low values): 0.96; normalized growth (locus YHR082C, strain KSP1, hits give low values): 0.998; normalized growth (locus YHR205W, strain SCH9, hits give low values): 0.959; normalized growth (locus YIL147C, strain SLN1, hits give low values): 0.973; normalized growth (locus YJL095W, strain BCK1, hits give low values): 0.96; normalized growth (locus YJL128C, strain PBS2, hits give low values): 0.967; normalized growth (locus YJL157C, strain FAR1, hits give low values): 0.906; normalized growth (locus YJR016C, strain ILV3, hits give low values): 0.987; normalized growth (locus YJR066W, strain TOR1 (second series), hits give low values): 0.895; normalized growth (locus YJR066W, strain TOR1, hits give low values): 0.973; normalized growth (locus YKL048C, strain ELM1, hits give low values): 0.984; normalized growth (locus YKL067W, strain YNK1, hits give low values): 0.962; normalized growth (locus YKL101W, strain HSL1, hits give low values): 0.949; normalized growth (locus YKL193C, strain SDS22, hits give low values): 0.979; normalized growth (locus YKL203C, strain TOR2, hits give low values): 0.973; normalized growth (locus YLR113W, strain HOG1, hits give low values): 0.916; normalized growth (locus YLR133W, strain CKI1, hits give low values): 0.928; normalized growth (locus YLR403W, strain SFP1, hits give low values): 0.886; normalized growth (locus YML070W, strain DAK1, hits give low values): 0.917; normalized growth (locus YMR001C, strain CDC5, hits give low values): 0.978; normalized growth (locus YMR205C, strain PFK2 (second series), hits give low values): 0.966; normalized growth (locus YMR277W, strain FCP1, hits give low values): 0.981; normalized growth (locus YNL006W, strain LST8, hits give low values): 0.997; normalized growth (locus YNL020C, strain ARK1, hits give low values): 0.94; normalized growth (locus YNL161W, strain CBK1, hits give low values): 0.98; normalized growth (locus YNL183C, strain NPR1, hits give low values): 0.973; normalized growth (locus YNL207W, strain RIO2, hits give low values): 0.972; normalized growth (locus YNL222W, strain SSU72, hits give low values): 0.973; normalized growth (locus YNL307C, strain MCK1 (second series), hits give low values): 0.917; normalized growth (locus YOL078W, strain AVO1, hits give low values): 0.981; normalized growth (locus YOL136C, strain PFK27, hits give low values): 0.926; normalized growth (locus YOR061W, strain CKA2, hits give low values): 0.963; normalized growth (locus YOR119C, strain RIO1, hits give low values): 0.985; normalized growth (locus YOR231W, strain MKK1, hits give low values): 0.905; normalized growth (locus YOR329C, strain SCD5, hits give low values): 0.972; normalized growth (locus YPL031C, strain PHO85, hits give low values): 0.911; normalized growth (locus YPL153C, strain RAD53, hits give low values): 0.912; normalized growth (locus YPL204W, strain HRR25, hits give low values): 0.921; normalized growth (locus YPL209C, strain IPL1, hits give low values): 0.976; normalized growth (locus YPL256C, strain CLN2, hits give low values): 0.917; normalized growth (locus YPR025C, strain CCL1, hits give low values): 0.983; normalized growth (locus YPR106W, strain ISR1, hits give low values): 0.971; normalized growth (locus YPR111W, strain DBF20, hits give low values): 0.97; normalized growth (strain NNK1, hits give low values): 0.981; normalized growth (strain TSCII, hits give low values): 0.983

Which results are given for `CC(=O)c1ccc(-c2cccs2)s1`?
normalized growth [3]: 0.95; normalized growth [4]: 0.963; normalized growth [1]: 0.944; normalized growth [5]: 0.999; normalized growth [6]: 0.953; normalized growth [7]: 0.939; normalized growth [8]: 0.989; normalized growth [2]: 0.58 (active); normalized growth [9]: 0.992; normalized growth (locus YJL187C, strain SWE1, hits give low values): 0.978; normalized growth [10]: 0.995; normalized growth [11]: 0.777 (active); normalized growth [12]: 0.972; normalized growth [13]: 0.606 (active); normalized growth [14]: 0.855; normalized growth [15]: 0.887; normalized growth [16]: 0.981; normalized growth [17]: 1; normalized growth [18]: 0.95; normalized growth (locus YNL128W, strain TEP1, hits give low values): 0.98; normalized growth [19]: 0.878 (active); normalized growth [20]: 0.901; normalized growth [21]: 0.985; normalized growth [22]: 0.966; normalized growth [23]: 0.9; normalized growth [24]: 0.869; normalized growth [25]: 0.69

What does the source list for `O=C1CCC(c2cccs2)=NN1`?
normalized growth [3]: 0.979; normalized growth [4]: 1; normalized growth [1]: 0.974; normalized growth [5]: 1; normalized growth [6]: 0.986; normalized growth [7]: 0.987; normalized growth [8]: 0.99; normalized growth [2]: 1.03; normalized growth [9]: 0.999; normalized growth (locus YJR043C, strain POL32, hits give low values): 1; normalized growth [10]: 1.01; normalized growth [11]: 0.993; normalized growth [12]: 1; normalized growth [13]: 0.998; normalized growth [14]: 1.02; normalized growth [15]: 1; normalized growth [16]: 0.997; normalized growth [17]: 1.03; normalized growth [18]: 1.09; normalized growth [19]: 0.998; normalized growth [20]: 1.01; normalized growth [21]: 0.985; normalized growth [22]: 1; normalized growth (locus YOL006C, strain TOP1, hits give low values): 0.99; normalized growth [23]: 1.01; normalized growth [24]: 1.05; normalized growth [25]: 0.901

— PubChem BioAssay AID1159580 (chemical genetic matrix, 2015)
